Growth data for 40 compounds are collected here from PubChem BioAssay (NCI).

The structures appear in SMILES notation. This is part of a sample that, as a whole, favours compounds with a hit. Of some 83,000 tested, about 20% had one in any assay.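 The endpoint reported here, percent growth, reads 100 for growth as untreated, 0 for no net growth and -100 for all cells dead.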 Active and inactive are the calls of the source.

In this experiment the test system is EKVX NSCLC. Kind of experiment: NCI-60 one-dose screen, 48 h (100 = growth as untreated, 0 = no growth, -100 = all killed). As to conditions: 10 µM. The method, then: Growth inhibition of the EKVX human Non-Small Cell Lung tumor cell line is measured as a screen for anti-cancer activity. Cells are grown in 96 well plates and exposed to the test compound for 48 hours. Compounds are tested at a single concentration, which is 10^-5 M for most compounds. The reported endpoint is percent growth (GI% or GIPRCNT), where numbers from 0 - 100% represent growth inhibition, and numbers from -100% - 0 represent cell death. For example, a value of 40 represents 60% growth inhibition. A value of 0 means no net growth occurred over the course of the experiment. A value of -40 indicates 40% of cells at the beginning of the experiment died by the end of the experiment. A value of -100 means all cells are dead at the end of the experiment.
NCI-60 Human Tumor Cell Lines Screen was performed using the standard one-dose NCI protocol, which is described in more detail at https://dtp.cancer.gov/discovery_development/nci-60/default.htm.
Compounds with GIPRCNT values below 10 were considered active. Activity score was based on GIPRCNT using the following formula: […]
Score is 0 for GIPRCNT values of 100 or above, 50 for GIPRCNT values of 0, and 100 for GIPRCNT values of -100.
Consider `COc1ccc2c(c1)sc1nc(-c3ccccc3)c(-c3cccnc3)n12`, for which the growth is 83% (inactive).

In the case of `Cc1cc(N(CCCNc2ccnc3cc(Cl)ccc23)Cc2ccc3c(c2)OCO3)nc(N2CCCCC2)n1`, the growth is 2.19% (active).

In the case of `O=C(Nc1ccncc1)C(=O)c1cn(S(=O)(=O)c2cc(Cl)cc(Cl)c2)c2ccccc12`, the growth was 52.3% (inactive).

As to `COc1ccc(OC)c2c1C(=O)CC2C` (stereo not given), the growth was 98.7% (inactive).

Take `COc1ccc(/C=C/C(=O)Nc2ccc(-c3nc4ccc(OC)cc4s3)cc2)cc1`: the growth was 100% (inactive).

For `c1ccc2c(c1)oc1c3cccnc3ccc21`, the growth was 64.4% (inactive).

As to `COc1ccc2c(c1)N(CCO)C1=C(C(=O)OC1)C2c1cc(OC)c(OC)c(OC)c1` (stereo not given), the growth was 40.3% (inactive).

As to `CO/N=C(/C(=O)NC1C(=O)N2C(C(=O)O)=C(COC(N)=O)CSC12)c1ccco1` (stereo not given), the growth is 99.4% (inactive).

As for `Cc1cccc2c(NCCN(C)C)c3cccc(C(=O)NCCN(C)C)c3nc12`, the growth is 19.4% (inactive).

For `CC(C)=CCc1cc(O)cc2c1OC(C=C(C)C)C1=C2C(=O)C2=C(C1=O)S(=O)(=O)CCN2` (stereo not given), the growth was 50.2% (inactive).

Take `COc1ccc(/C(=C2/O[C@@H]([C@H]3COC(C)(C)O3)[C@H]3OC(C)(C)O[C@@H]23)c2cc(OC)c(OC)c(OC)c2)cc1O`: the growth is 101% (inactive).

`CCN(CC)CCSCCCNc1c2ccc(Cl)cc2nc2ccc(OC)cc12`: the growth was -20.2% (active).

As to `COc1ccc(C2=NN(C(=O)c3ccc(S(C)(=O)=O)cc3)C(c3ccc(OC)c(OC)c3)C2)c(OC)c1` (stereo not given), the growth was 98.7% (inactive).

Consider `O=C(O)CN1C(=O)c2cccc3cccc(c23)C1=O`, for which the growth was 82.6% (inactive).

As to `CCN(CC)CCNC(=O)c1ccc(NC(C)=O)cc1`, the growth was 100% (inactive).

On to `COc1ccc(OC)c(/C=C/c2nnc(Nc3ccc(Cl)cc3)o2)c1`, for which the growth is 68.1% (inactive).

Regarding `CCCCCCCCCCCCCC[n+]1ccc(C(N)=O)cc1`, the growth was 1.08% (active).

In the case of `C=C(NC(=O)C(=C)NC(=O)c1csc(C2=NC3c4csc(n4)C4NC(=O)c5csc(n5)C(C(C)(O)C(C)O)NC(=O)C5CSC(=N5)/C(=C/C)NC(=O)C(C(C)O)NC(=O)c5csc(n5)C3(CC2)NC(=O)C(C)NC(=O)C(=C)NC(=O)C(=C)NC(=O)C(C(C)C)NC2C=Cc3c(C(C)O)cc(nc3C2O)C(=O)OC4C)n1)C(N)=O` (stereo not given), the growth was 42.2% (inactive).

For the compound `COc1ccccc1CNCCN1C(=O)c2ccc3c4c(ccc(c24)C1=O)C(=O)N(CCNCc1ccccc1OC)C3=O`, the growth is -78.1% (active).

`COc1ccc(C2CC(c3ccc(N(C)C)cc3)=NN2c2ccc(S(N)(=O)=O)cc2)cc1` (stereo not given): the growth is 28.4% (inactive).

As to `CCCCCCCCCCCC[n+]1ccc(C(N)=O)cc1`, the growth was 22.2% (inactive).

Turning to `COc1cc2c(cc1OCCCN1CCN(c3ncnc4ccccc34)CC1)N=CC1CCCN1C2=O` (stereo not given), the growth is -38.6% (active).

For the compound `Cc1cn(C2CCCCO2)c(=O)nc1NO` (stereo not given), the growth is 92.9% (inactive).

Regarding `Nc1ncnc2[nH]c(=O)[nH]c12`, the growth is 83.2% (inactive).

Take `COc1ccc2nc3cc(Cl)ccc3c(NCCNCC(C)O)c2c1` (stereo not given): the growth is 38.1% (inactive).

Consider `CCN(CC)CCCC(C)Nc1ccc2ccc(Cl)cc2n1` (stereo not given), for which the growth was 103% (inactive).

Regarding `COc1cc(-c2nc(-c3nnc(-c4ccc(F)c(Cl)c4)o3)c3ccccn23)cc(OC)c1OC`, the growth was 64.2% (inactive).

Consider `COc1ccc(-c2nc3sccn3c2-c2nc3c([nH]2)C(=O)c2ccccc2C3=O)cc1`, for which the growth was 83.1% (inactive).

In the case of `CCCCCCCCN(CCCCCCCC)CCCCCCCCCN1CCCc2cc(OC)ccc21`, the growth is 81.5% (inactive).

For the compound `COc1ccc(OC)c(/C=C/c2nc(SCc3ccccc3)n(-c3ccc(Cl)cc3)n2)c1`, the growth was 74.3% (inactive).

`COc1cc(CNCCCCCCN2C(=O)c3cccc4cccc(c34)C2=O)ccc1O`: the growth was 89.3% (inactive).

Regarding `O=C(CNC(=O)OCc1ccccc1)NCC(=O)Oc1ccc([N+](=O)[O-])cc1`, the growth was 101% (inactive).

`Nc1nc(N=Nc2ccc(O)cc2)cc(=O)[nH]1`: the growth was 91.4% (inactive).

On to `O=C1OCC2=C1C(c1cccc(Cl)c1)c1cc3c(cc1N2CCO)CCC3` (stereo not given), for which the growth was 38.9% (inactive).

In the case of `Cc1ccc(NC(=O)Nc2nc3ccccc3s2)cc1NC(=O)Nc1nc2ccccc2s1`, the growth was 99.1% (inactive).

Regarding `N=C1c2nc3n(c2C(=O)c2nc4n(c21)CCCC4)CCCC3`, the growth was 95.6% (inactive).

In the case of `CN1c2ccccc2[C@]2(Cc3ccccc3)Cc3ccccc3N[C@H]12`, the growth is 114% (inactive).

Consider `Cc1cc(Cl)nc(N(CCCNc2ccnc3cc(Cl)ccc23)Cc2cccs2)n1`, for which the growth is 36.4% (inactive).

As to `CN(C)CCNC(=O)c1cccn2c(=O)c3cc4ccccc4cc3nc12`, the growth is 16.1% (inactive).

With `Cc1cc(C)c(NC(=O)c2sc3nc4c(cc3c2N)C(=O)CCC4)c(C)c1`, the growth is 54.4% (inactive).
